Records with an inconclusive call do not appear. Activity calls are given as the source filed them. The calls were made as follows: active = hit-call score of the fitted dose curve at least 0.9, where 1 is the maximum; inconclusive = response in the unintended direction; inactive = score below 0.9.

Broadly, the AC50 is the concentration giving half of the maximal activity seen.

The test is described as follows: Tanguay_ZF_120hpf_EYE_legacy: (Legacy) Oregon State University Tanguay Lab 120 Hour Post-fertilization zebrafish Assay for Eye Malformation (AID 2283636).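 Also: binary presence or absence of eye malformation scored by brightfield in 120 hpf larvae.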 Here is the method: Tanguay_ZF_120hpf_legacy is a whole embryo, multiplexed endpoint assay using zebrafish larvae exposed for 120 hours post fertilization on a 96-well plate.Tanguay_ZF_120hpf_EYE_legacy is one of one assay component(s) measured or calculated from the Tanguay_ZF_120hpf_legacy assay. It is designed to make measurements of zebrafish development as detected with brightfield microscopy of developing zebrafish embryos.Data from the assay component Tanguay_ZF_120hpf_EYE_legacy was analyzed into 1 assay endpoints. This assay endpoint, Tanguay_ZF_120hpf_EYE_legacy, was analyzed in the positive analysis fitting direction relative to DMSO as the negative control and baseline of activity. Using a type of morphology reporter, gain-of-signal activity can be used to understand changes in developmentals as they relate to the whole embryo. To generalize the intended target to other relatable targets, this assay endpoint is annotated to the zebrafish development intended target family, where the subfamily is embryonic eye development.
Zebrafish husbandry: Tropical 5D wild-type adult zebrafish were housed in at an approximate density of 1000 per 100 gallon tank at the Sinnhuber Aquatic Research Laboratory, Oregon State University, Corvallis, OR. Each tank was kept at standard laboratory conditions of 28C on a 14-h light/10-h dark photoperiod in fish water consisting of reverse osmosis water supplemented with a commercially available salt (Instant Ocean). Spawning funnels were placed into the tanks the night prior, and embryos were collected and staged. To increase bioavailability, the chorion was enzymatically removed using pronase (63.6mg/ml, >/= 3.5U/mg, Sigma-Aldrich: P5147) at 4 hours post fertilization (hpf) using a custom automated dechorionator.Chemical exposures: Six hpf dechorionated embryos were placed 1 embryo per well in a 96-well plate prefilled with 90 ul of EM using automated embryo placement systems (AEPS). Ten microliters of each row of dilution plate 2 was added to 2 exposure plates. The final DMSO concentration used was 0.64% (vol/vol). Thirty-two embryos were also exposed to 5uM trimethyltin chloride (positive control). Plates were sealed to prevent evaporation and foil covered to reduce light exposure and kept in a 28C incubator. Embryos were statically exposed until 120 hpf. At 24 hpf, embryos were assessed for photomotor response using a custom photomotor response analysis tool (PRAT) and for developmental toxicity endpoints (MO24: mortality at 24 hpf, DP: developmental progression, SM: spontaneous movement, and NC: notochord distortion). At 120 hpf, locomotor activity was measured using Viewpoint Zebralab and assessed for 18 endpoints. Zebrafish acquisition and analysis program (ZAAP), a custom program designed to inventory, acquire, and manage zebrafish data, was used to collect developmental endpoints as either present or absent (i.e., binary responses were recorded). If mortality occurred for an embryo (at either 24 or 120 hpf), the non-mortality endpoints were not measured.
For the compound `CCOC(=O)COc1ccc2c(c1)CC(NCC(O)c1cccc(Cl)c1)CC2` (stereo not given), the compound was classed as inactive.

`Cc1ccc(N)cc1O`: the outcome was inactive. Take `CCOc1cccc(-n2cc(C(=O)N3CCN(c4cc(C(=O)O)c5ccccc5c4)CC3)nc2-c2ccc(C)cc2)c1`: the compound was classed as inactive. For the compound `C=CCCCCCCCCC(=O)O`, the outcome was inactive. Turning to `O=C(O)c1cc(N=Nc2ccc(S(=O)(=O)Nc3ccccn3)cc2)ccc1O`, the outcome was inactive.

Regarding `CCn1nc(Cc2ccccc2)cc1C1CCN(C[C@H]2C[C@H](N(C)[C@@H](C(=O)O)C(C)C)C[C@@H]2c2cccc(F)c2)CC1`, the compound was classed as inactive. Turning to `CCCC(=O)OCC`, the compound was called inactive. On to `CCCCCCc1ccc(O)cc1O`, for which the result was inactive. On to `Nc1nc2ncc(CNc3ccc(C(=O)N[C@@H](CCC(=O)O)C(=O)O)cc3)nc2c(=O)[nH]1`, for which the compound was classed as inactive.

As for `Cc1ccc(S(=O)(=O)O)cc1C`, the result was inactive. Consider `O=C(O)CCN(C1(C(=O)NO)CCCC1)S(=O)(=O)c1ccc(Oc2ccc(F)cc2)cc1`, for which the result was inactive.

For the compound `O=P(OC(CCl)CCl)(OC(CCl)CCl)OC(CCl)CCl`, the AC50 was 36.7 µM (active).

`CCCN(C1CCN(C(=O)C2CCNCC2)CC1)[C@@H]1CCc2ccc(OC)cc2C1`: the result was inactive. Same read-out and setting: the entry for `Cn1c(=O)c2c(ncn2C)n(C)c1=O` is “inactive”. For `Fc1ccccc1[C@@H](F)COC1CCC(Nc2ncnc3[nH]ncc23)CC1` (stereo not given in full), the compound was called inactive. For `CCNc1ccccc1`, the call was inactive.

With `O=C(O)c1cccc(N(Cc2cccnc2)c2ccc(OC(F)F)c(OC(F)F)c2)c1`, the outcome was inactive. On to `Cn1c(=O)cc(Oc2ccc(F)cc2F)c2cnc(NCC(C)(C)O)nc21`, for which the call was inactive. Regarding `CC(C)=CCC/C(C)=C\CO`, the call was inactive. For `C[C@](N)(Cc1ccc(O)c(O)c1)C(=O)O`, the result was inactive. For the compound `O=C(NS(=O)(=O)/C=C/c1ccccc1)c1ccc(F)cc1Cl`, the result was inactive. In the case of `CCCCC(CC)COC(=O)c1ccc(C(=O)OCC(CC)CCCC)cc1` (stereo not given), the compound was called inactive. Turning to `CCCCC(CC)COC(=O)CCCCCCCCC(=O)OCC(CC)CCCC` (stereo not given), the compound was called inactive.

With `CC[C@H]1OC(=O)[C@H](C)[C@@H](O[C@H]2C[C@@](C)(OC)[C@@H](O)[C@H](C)O2)[C@H](C)[C@@H](O[C@@H]2O[C@H](C)C[C@H](N(C)C)[C@H]2O)[C@](C)(O)C[C@@H](C)C(=O)[C@H](C)[C@@H](O)[C@]1(C)O`, the compound was classed as inactive. On to `Cc1c(-c2cccnc2)c2ccccc2n1CCCCC(=O)O`, for which the call was inactive. The same measure, in the same setting: the result for `COc1cccc(-c2ccc(/C=C\CN3CCCCCC3)cc2Cl)c1` reads “inactive”; that for `Cc1ccc(C)c(O)c1`, “inactive”. `CC(C)CCCCCCOC(=O)c1ccc(C(=O)OCCCCCCC(C)C)c(C(=O)OCCCCCCC(C)C)c1`: the result was inactive. Still for that read-out and setting: the entry for `COc1ccc2sc(C(=O)Nc3nnn[nH]3)c(OC(C)C)c2c1` is “inactive”; for `CC[C@H]1CC[C@H](NCc2cc3c(cc2OC)[C@H]2C[C@H]2C(=O)N3C)[C@H](c2ccccc2)N1` it is “inactive”. Turning to `CNS(=O)(=O)c1cc(C(=O)N2CCC(CCN3C4CCC3CC(n3c(C)nc5ccccc53)C4)(c3cccc(F)c3)CC2)c(Cl)cc1F` (stereo not given), the outcome was inactive.

Turning to `COC(=O)c1c(Cl)c(Cl)c(C(=O)OC)c(Cl)c1Cl`, the call was inactive.

Take `CC(C)(O)c1coc(S(=O)(=O)NC(=O)Nc2c3c(cc4c2CCC4)CCC3)c1`: the compound was called inactive. As for `C=CC(=C)CCC=C(C)C`, the outcome was inactive. The same measure, in the same setting: the result for `CC(C)CCCCCCCOC(=O)CCCCC(=O)OCCCCCCCC(C)C` reads “inactive”; that for `O=C(O)CC(O)C(=O)O` (stereo not given), “inactive”. For the compound `CCOCCOCCOCCO`, the call was inactive. With `CC(C)=CCC/C(C)=C/CO`, the result was inactive.

In the case of `O=C(CCCCCCCCc1cccnc1)N1CCC(C=C(c2ccccc2)c2ccccc2)CC1`, the result was inactive. On to `CCOC(=O)CC(CC(=O)OCC)(OC(C)=O)C(=O)OCC`, for which the compound was called inactive.

For the origin of these results see PubChem BioAssay (EPA / NIEHS).
